# According to PubChem BioAssay AID431 (Sanford-Burnham Center for Chemical Genomics, 2006):
# In all, about 63,000 compounds went through this assay and about 1,100 (1.7%) were called active.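 Rule for the calls: active = compounds whose percent cytotoxicity in the single-dose primary screen, scaled between solvent and toxic-drug controls, exceeds 50; inactive = the rest.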 Shown is part of a subset that was picked to be rich in actives. Entries with a potency or affinity are not part of this list.
# Experiment: cytotoxicity in KRAS-transformed pancreatic duct cells, primary screen, cell-based, fluorescence, HTS (AID 431);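 note: 0% = DMSO solvent wells and 100% = doxorubicin-treated wells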
# Details: HPDE-C7K KRASV12 cells, Alamar Blue viability, 48 h; at 10 µM; hits give high values
row,SMILES,cytotoxicity
1,Cc1cc2nc(SCCN3CCCC3)[nH]c2cc1C,16.7% (inactive)
2,CCOC(=O)c1c(N)sc(=S)c2c1CCC2,10.6% (inactive)
3,CCCn1c(SCC(=O)c2cc(OC)ccc2OC)nc2c1c(=O)n(C)c(=O)n2C,8.2% (inactive)
4,CCN(C(=O)COc1ncnc2ccc(Br)cc12)C1CCS(=O)(=O)C1 (centres undefined),-5.5% (inactive)
5,Cc1ccc(S(=O)(=O)N(C)Cc2nc(-c3ccncc3)no2)cc1,-0.7% (inactive)
6,CCN(CC)CCOc1ncnc2c1oc1ccccc12,-9.3% (inactive)
7,CCOC(=O)C1=C(CSc2nc(-c3ccncc3)ccc2C#N)OC(N)=C(C#N)C1c1cccnc1 (centres undefined),20% (inactive)
8,C=C1[C@@H](C)C2[C@H](Cc3ccccc3)NC(=O)[C@]23OC(=O)CC[C@H](O)CCC[C@H](C)C/C=C/[C@H]3[C@@H]1O (some centres undefined),59.8% (active)
9,COc1ccc(Cl)cc1NC(=O)CN(C(=O)c1ccco1)C1CCCCC1,4.7% (inactive)
10,Cc1ccc(N)c(C(O)(C(F)(F)F)C(F)(F)F)c1,-9.9% (inactive)
11,COc1ccc(C(=O)N2CCOCC2)cc1Br,-1% (inactive)
12,Cc1ccccc1S(=O)(=O)Cc1ccc(C(=O)NCCN2CCN(Cc3ccccc3)CC2)o1,3.7% (inactive)
13,COc1ccccc1NC(=O)Nc1c(C)n(C)n(-c2ccccc2)c1=O,-1.8% (inactive)
14,Cc1c(C(=O)OC2CCCC2)[nH]c2c1C(=O)CC(c1ccco1)C2 (centres undefined),53.7% (active)
15,CCOC(=O)C1=C(SCC(=O)Nc2ccccc2)NC(=O)C(C#N)C12CCCCC2 (centres undefined),5.3% (inactive)
16,c1ccc(CN2CCN(c3ncnc4c3[nH]c3ccccc34)CC2)cc1,119% (active)
17,Cc1cc(O)ccc1Nc1nc(-c2sc(N)nc2C)cs1,13% (inactive)
18,COc1ccc(OC)c(-n2cnc3cc(C(=O)O)ccc32)c1,-15.9% (inactive)
19,O=C1c2oc3ccccc3c(=O)c2C(c2ccc(Br)cc2)N1c1ncccn1 (centres undefined),5.4% (inactive)
20,CCOC(=O)C1CCN(c2c(NCCN3CCCCC3C)c(=O)c2=O)CC1 (centres undefined),2.6% (inactive)
21,COc1cc2nc(-c3cccs3)oc(=O)c2cc1OC,9.6% (inactive)
22,Cc1ccc(CNC(=O)c2cc3c(=O)n4ccccc4nc3n(Cc3ccco3)c2=N)cc1,98.3% (active)

row,SMILES,cytotoxicity
1,CNC(=O)c1cc(S(=O)(=O)N(C)C)ccc1Cl,2.1% (inactive)
2,NC1=NC2(CCN(Cc3ccccc3)CC2)n2c(nc3ccccc32)N1,1% (inactive)
3,Cc1cc(C)c2nc(NC3=NCN(CCN4CCOCC4)CN3)nc(C)c2c1,-2% (inactive)
4,CCOC(=O)c1c(C)[nH]c(C)c1-c1ccccc1OC,-2.6% (inactive)
5,COc1cc(-c2nnc3n2N=C(c2ccccc2)CS3)cc(OC)c1OC,63.5% (active)
6,Cn1c(-c2ccc3c(c2)OCO3)cnc1NC(=O)CCC(=O)NCCc1ccccc1,-0.9% (inactive)
7,COc1cc(C2C(C(C)=O)=C(C)Nc3ncnn32)ccc1O (centres undefined),2.2% (inactive)
8,Cc1ccc(C(=O)CSc2nnc(CNc3nc(-c4ccccc4)cs3)n2C)cc1,4.1% (inactive)
9,COc1cc2ccccc2cc1C(=O)Nc1ccc(N2CCN(C)CC2)cc1,65.5% (active)
10,Cc1cccc(S(=O)(=O)Nc2cccc(-c3cn4ccsc4n3)c2)c1,31.3% (inactive)
11,Cc1ccc2[nH]c3c(c2c1)CN(C(=O)CN1CCN(c2ccccc2)CC1)CC3,24.5% (inactive)
12,CC(=O)Nc1ccc(NC(C)=O)s1,-16.5% (inactive)
13,O=C(Nc1ccc2c(c1)OCCO2)c1ccc(Br)c(S(=O)(=O)N2CCOCC2)c1,-7.9% (inactive)
14,COc1ccc(C(=O)Nc2nnc(-c3ccccc3)o2)cc1OC,-0.9% (inactive)
15,CCn1c(SCC(=O)NCCc2ccc(F)cc2)nnc1-c1cccs1,4.9% (inactive)
16,CCN(CC)c1ccc(NC(=O)c2ccc(NC(=O)C3CCCO3)cc2)c(C)c1 (centres undefined),-1.3% (inactive)
17,CCC(C)n1ncn(-c2ccc(N3CCN(c4ccc(OCC5COC(Cn6cncn6)(c6ccc(Cl)cc6Cl)O5)cc4)CC3)cc2)c1=O (centres undefined),68.7% (active)
18,N#Cc1c(N2CCCC2)nc(N)c2c(N)nc(N3CCCC3)cc12,-2.8% (inactive)
19,CCOC(=O)c1cccc(NC(=O)CN(C)S(=O)(=O)c2cnc[nH]2)c1,-9.7% (inactive)
20,Cc1cc(C(=O)Nc2sc(C)c(C)c2C#N)no1,-0.7% (inactive)
21,Cc1cc2cc(CN(Cc3ccc4c(c3)OCO4)C(=O)c3ccco3)c(=O)[nH]c2cc1C,22.5% (inactive)
22,Cc1sc2nc3c4ccccc4c(NCc4ccco4)nn3c(=O)c2c1C,66% (active)

row,SMILES,cytotoxicity
1,COc1cccc(C(=O)Nc2nnc(-c3cccs3)o2)c1,15.6% (inactive)
2,Cc1ccc2c(c1)c(C)c(C)n2CC(O)Cn1nc(C)cc1C (centres undefined),-6.3% (inactive)
3,O=C(CCN1CCN(CCC(=O)c2ccccc2)CC1)c1ccccc1,-9.4% (inactive)
4,CC(C)C1CC(c2csc(N)n2)CCO1 (centres undefined),7.1% (inactive)
5,Cc1[nH]c2ccc(-c3nnc(SCC(=O)c4ccccc4F)o3)cc2c1C,78.5% (active)
6,CCOC(=O)C(CCC#N)(CCC#N)C(=O)OCC,-1.4% (inactive)
7,CNC(=O)C1CCC(=O)N1Cc1ccc(C)cc1 (centres undefined),-0.7% (inactive)
8,O=S(=O)(c1cccc2cccnc12)n1cnc2ccccc21,6.3% (inactive)
9,O=C1CCN(Cc2nnnn2CC2CCCO2)c2ccccc2N1 (centres undefined),-13.4% (inactive)
10,CCOc1ccccc1NC(=O)Cn1nnc(C(=O)Nc2ccc(C)cc2)c1N,5.2% (inactive)
11,CN(Cc1ccccc1)C(=O)CCCn1c(=O)[nH]c2cc(Cl)ccc2c1=O,-8.5% (inactive)
12,Cc1ccc(Nc2nc(N)nc(CN3CCN(Cc4ccc5c(c4)OCO5)CC3)n2)c(C)c1,-5.2% (inactive)
13,CCn1c(CNc2nc(-c3ccccc3)cs2)nnc1SCC(=O)NCc1ccco1,-32.7% (inactive)
14,O=C(OCc1nnc(-c2ccccc2)o1)c1ccc2c(c1)OCCO2,5.4% (inactive)
15,C=C(C)COc1ccc(-c2ncncc2Oc2ccc(OC)cc2)c(O)c1,17.6% (inactive)
16,Cc1ccc(O)c(Sc2cc(C)ccc2O)c1,65.2% (active)
17,O=C(CCN1CCCC1)Nc1cccc(Br)c1,3.2% (inactive)
18,CC1=C(C(=O)Nc2ccccc2)C(c2ccco2)C(C#N)=C(SCC(=O)Nc2cccc(C)c2C)N1 (centres undefined),79.6% (active)
19,Cc1cccc(S(=O)(=O)C(C#N)c2nc3ccccc3nc2N2CCCC2)c1 (centres undefined),-13.4% (inactive)
20,CC(C)CSc1nc2c(c(=O)[nH]c(=O)n2C)n1CC(O)COc1cccc2ccccc12 (centres undefined),63.6% (active)
